In general, inhibition refers to the drop in the measured response relative to a control, in per cent.

Experiment [1] in a line: yeast TOR pathway RPL19A-GFP modulators, primary screen, cell-based, S. cerevisiae, multiplex flow cytometry (AID 1862; in the data active = percent of DMSO control GFP below about 86%;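 note: lower values mimic rapamycin by blocking the RPL19A rise seen in DMSO cells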). Particulars: S. cerevisiae RPL19A-GFP strain, flow cytometry fluorescence, 3 h; at 10 µM; stronger effect = lower value.
Experiment [2] in a line: modulators of MEP2-GFP levels in yeast, primary screen, S. cerevisiae, multiplex flow cytometry (AID 1867;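 active = GFP response, as percent of the DMSO control, above the screen-wide mean plus 3 SD, about 139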;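 note: median GFP channel fluorescence of barcode-gated MEP2-GFP cells measured by flow cytometry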). The settings on record: S. cerevisiae MEP2-GFP strain, 3 h, at 10 µM, stronger effect = higher value, 100% means same as DMSO wells. A general note: In flow cytometry, cells or beads pass a laser one at a time.
Experiment [3] is described as follows: modulators of CIT2-GFP expression in yeast, primary screen, S. cerevisiae, GFP fusion, multiplex flow cytometry (AID 1870;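 active = percent response above a set limit, the screen-wide mean plus 3 SD, cut at about 130% in these data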;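 note: barcoded CIT2-GFP strain pooled with four other GFP strains with rapamycin as positive control; median GFP fluorescence per well over plate mean of DMSO wells so 100% = DMSO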). Particulars: 3 h, at 10 µM, stronger effect = higher value.
A short description of experiment [4]: modulators of LAP4-GFP expression in yeast, primary screen, S. cerevisiae, multiplex flow cytometry (AID 1873;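 active = GFP signal, as percent of the solvent control, above the screen mean plus 3 SD, about 149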). The settings on record: 3 h, at 10 µM, stronger effect = higher value.
Experiment [5] is described as follows: inhibitors of CD8+ T cell-vesicle binding, pilot screen, LFA-1/ICAM-1 modulator project, MLPCN validation set, flow cytometry (AID 2523;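 active = response below a set limit, under 55% cells CD8-positive and vesicle-bound, and CD8 cells' 90th-percentile brightness under 279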;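 for vesicle binding response: mean PE anti-B7-1 fluorescence of CD8+ cells relative to row control; 100% = QL9-loaded vesicles with DMSO vehicle in the same plate row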). The settings on record: 2C mouse CD8+ T cells, at 7 µM, stronger effect = lower value; double positive events: measured here: CD8+/vesicle+ event percentage.
Experiment [6] deals with Integrin beta-1 (Homo sapiens) + Integrin alpha-4 (Homo sapiens) (UniProt P13612+P05556). The experiment can be described thus: inhibition of HUTS-21 binding to VLA-4, pilot screen, VLA-4 allosteric modulator project, U937 cells, HUTS-21 mAb, flow cytometry, validation set (AID 2674;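 active = inhibition above 50%, about 3 SD of the validation set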;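 note: antibody binding induced by the VLA-4 ligand LDV present at three times its Kd; 0% = LDV ligand with antibody and no compound and 100% = antibody without LDV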). The settings on record: HUTS-21 LIBS mAb binding, at 6.7 µM, stronger effect = higher value, binding induced by LDV ligand.
Chain of Integrin beta-1 (Homo sapiens) + Integrin alpha-4 (Homo sapiens) (P05556 whole entry, looked up): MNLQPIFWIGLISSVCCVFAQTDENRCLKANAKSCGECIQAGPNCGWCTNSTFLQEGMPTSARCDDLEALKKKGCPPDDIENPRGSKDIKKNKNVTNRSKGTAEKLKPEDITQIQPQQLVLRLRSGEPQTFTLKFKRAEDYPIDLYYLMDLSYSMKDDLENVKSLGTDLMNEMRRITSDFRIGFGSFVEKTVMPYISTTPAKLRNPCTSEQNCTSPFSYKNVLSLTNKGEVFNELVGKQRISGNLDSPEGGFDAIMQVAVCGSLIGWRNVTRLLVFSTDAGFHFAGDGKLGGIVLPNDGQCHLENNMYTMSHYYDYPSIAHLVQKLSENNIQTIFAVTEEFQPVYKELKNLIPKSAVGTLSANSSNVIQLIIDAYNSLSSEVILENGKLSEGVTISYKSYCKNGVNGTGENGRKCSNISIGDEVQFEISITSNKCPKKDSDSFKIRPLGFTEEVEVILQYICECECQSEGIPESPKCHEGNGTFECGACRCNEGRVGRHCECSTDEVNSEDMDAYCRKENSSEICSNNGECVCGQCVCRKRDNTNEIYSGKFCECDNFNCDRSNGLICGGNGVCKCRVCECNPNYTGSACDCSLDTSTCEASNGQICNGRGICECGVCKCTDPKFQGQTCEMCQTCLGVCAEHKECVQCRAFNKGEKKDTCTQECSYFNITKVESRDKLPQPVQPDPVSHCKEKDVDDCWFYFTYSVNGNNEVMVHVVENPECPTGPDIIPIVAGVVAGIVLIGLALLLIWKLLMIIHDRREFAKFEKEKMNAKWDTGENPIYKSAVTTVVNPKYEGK
Chain of Integrin beta-1 (Homo sapiens) + Integrin alpha-4 (Homo sapiens) (P13612 whole entry, looked up): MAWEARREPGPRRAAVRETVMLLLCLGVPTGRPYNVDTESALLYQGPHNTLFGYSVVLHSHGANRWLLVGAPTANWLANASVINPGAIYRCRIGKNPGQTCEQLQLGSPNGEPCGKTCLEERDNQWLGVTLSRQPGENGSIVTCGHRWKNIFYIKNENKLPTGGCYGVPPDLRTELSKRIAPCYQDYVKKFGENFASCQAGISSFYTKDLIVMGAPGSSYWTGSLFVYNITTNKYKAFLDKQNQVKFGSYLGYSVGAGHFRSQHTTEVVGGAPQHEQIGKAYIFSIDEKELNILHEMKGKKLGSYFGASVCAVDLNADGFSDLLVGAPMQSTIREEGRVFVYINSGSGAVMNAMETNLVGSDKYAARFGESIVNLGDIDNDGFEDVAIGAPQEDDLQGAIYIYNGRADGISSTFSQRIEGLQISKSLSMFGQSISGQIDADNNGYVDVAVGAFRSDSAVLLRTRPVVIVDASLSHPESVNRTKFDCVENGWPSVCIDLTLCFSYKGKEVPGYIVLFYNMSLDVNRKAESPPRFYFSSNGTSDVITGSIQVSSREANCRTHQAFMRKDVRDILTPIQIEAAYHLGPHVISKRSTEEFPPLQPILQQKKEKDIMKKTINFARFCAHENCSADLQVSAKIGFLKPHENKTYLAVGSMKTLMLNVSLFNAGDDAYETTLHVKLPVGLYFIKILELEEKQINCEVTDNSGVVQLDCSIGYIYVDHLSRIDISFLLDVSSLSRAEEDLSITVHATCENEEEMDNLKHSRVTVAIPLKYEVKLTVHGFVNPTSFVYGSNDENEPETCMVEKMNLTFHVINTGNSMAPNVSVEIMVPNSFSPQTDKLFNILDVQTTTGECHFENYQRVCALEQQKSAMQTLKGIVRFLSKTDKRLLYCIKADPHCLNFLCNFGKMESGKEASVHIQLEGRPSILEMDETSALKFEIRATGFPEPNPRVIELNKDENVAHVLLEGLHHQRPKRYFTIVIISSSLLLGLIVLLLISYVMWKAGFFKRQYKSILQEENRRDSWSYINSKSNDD

Experiment [7] in a line: superoxide lowering in aged yeast cells, pilot screen, validation compound set (AID 2706;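 active = superoxide response below 65% of plate, a cut near 3 SD across the whole screen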;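 note: yeast exposed to compound for one week at 30 degrees C before staining; 100% = mean of all compound wells on the same plate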). The settings on record: S. cerevisiae aging, superoxide DHE fluorescence; at 10 µM, stronger effect = lower value.
Experiment [8] addresses Beta-adrenergic receptor kinase 1 (Homo sapiens) (UniProt P25098). The experiment can be described thus: GRK2 binders displacing RNA aptamer, biochemical, validation, human GRK2, bead flow cytometry (AID 488806;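 active = aptamer binding inhibition above 30%, about 3 SD of noise from non-fluorescent compounds; inactive = inhibition at or below 30%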). The settings on record: bead-bound GRK2, FAM-aptamer displacement, at 10 µM, stronger effect = higher value.
Experiment [9] addresses Beta-2 adrenergic receptor (Homo sapiens) (UniProt P07550). As to the kind of experiment: beta2AR agonists driving receptor internalization, pilot screen, cell-based, FAP fluorogen, flow cytometry, validation set (AID 504459;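 active = percent response above 42, roughly 3 SD of non-fluorescent test compounds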;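 note: agonist-driven loss of surface beta2AR via internalization measured by FAP dye flow cytometry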). The settings on record: Am2.2-beta2AR cells, FAP surface receptor flow cytometry; at 10 µM; stronger effect = higher value.
In experiment [10] the target is AP-2 complex subunit beta (Homo sapiens) (UniProt P63010). The experiment can be described thus: inhibitors of arrestin peptide binding to AP2, pilot screen, biochemical, validation set, GST-AP2 beads, flow cytometry (AID 504541;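 active = inhibition above 54%, about 3 SD of non-fluorescent compounds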;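 note: AP2 carries R879A mutation and is captured from E. coli lysate; bead-bound FITC arrestin peptide fluorescence measuring arrestin peptide binding to AP2; 0% = DMSO wells and 100% = excess unlabeled arrestin peptide control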). The settings on record: FITC arrestin peptide, at 10 µM, stronger effect = higher value, AP2 beta2 appendage fragment, R879A mutant.
Chain of AP-2 complex subunit beta (Homo sapiens) (P63010 whole entry, looked up, the tested form may be a part, one chain of several): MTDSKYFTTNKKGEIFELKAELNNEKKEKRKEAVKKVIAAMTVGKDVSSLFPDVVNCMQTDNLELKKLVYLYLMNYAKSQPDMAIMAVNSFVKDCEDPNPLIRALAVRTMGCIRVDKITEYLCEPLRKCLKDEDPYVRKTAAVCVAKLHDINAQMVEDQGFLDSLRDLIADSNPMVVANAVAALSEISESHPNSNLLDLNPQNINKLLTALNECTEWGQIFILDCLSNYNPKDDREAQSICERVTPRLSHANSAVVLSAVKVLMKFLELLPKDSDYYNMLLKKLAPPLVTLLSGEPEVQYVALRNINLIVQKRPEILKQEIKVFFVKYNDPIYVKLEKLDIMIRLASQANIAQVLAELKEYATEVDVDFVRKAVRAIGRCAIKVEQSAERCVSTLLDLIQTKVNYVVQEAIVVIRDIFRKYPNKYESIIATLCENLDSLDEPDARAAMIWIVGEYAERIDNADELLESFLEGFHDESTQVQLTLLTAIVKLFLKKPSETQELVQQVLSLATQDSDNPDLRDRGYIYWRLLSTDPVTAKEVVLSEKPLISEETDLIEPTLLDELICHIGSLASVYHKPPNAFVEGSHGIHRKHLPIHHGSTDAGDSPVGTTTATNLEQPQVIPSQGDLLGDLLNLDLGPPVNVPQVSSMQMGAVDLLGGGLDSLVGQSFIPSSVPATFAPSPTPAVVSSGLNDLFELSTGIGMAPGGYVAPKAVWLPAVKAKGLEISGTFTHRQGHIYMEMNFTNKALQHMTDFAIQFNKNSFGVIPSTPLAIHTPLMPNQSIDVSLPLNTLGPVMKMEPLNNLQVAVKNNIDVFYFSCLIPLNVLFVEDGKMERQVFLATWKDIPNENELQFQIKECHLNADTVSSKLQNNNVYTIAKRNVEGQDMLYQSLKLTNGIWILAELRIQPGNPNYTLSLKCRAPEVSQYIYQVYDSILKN
Experiment [11] can be described thus: yeast V-ATPase proton transport modulators, S. cerevisiae, pHLuorin, HTS validation (AID 504600; in the data active = response above about 15%;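 note: plate controls were DMSO for no effect and reference compound for full effect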). The settings on record: S. cerevisiae pHLuorin cytosolic pH, at 10 µM, stronger effect = higher value.
Experiment [12] deals with anti-desmoglein-3 scFv antibody binding to human DSG3. As to the kind of experiment: inhibitors of anti-DSG3 scFv binding to DSG3, pilot screen, biochemical, validation compound set, bead-based, flow cytometry (AID 588368).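 Note: signal is the median channel fluorescence of bead-bound GFP antibody.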 The settings on record: Protein G beads, DSG3-Fc, scFv-GFP binding, at 10 µM, stronger effect = lower value.
A short description of experiment [13]: inhibitors of fungal efflux pumps CDR1, CDR2, MDR1, pilot screen, validation compound set, multiplex, phenotypic (AID 588506;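 active = efflux inhibition above 0.42, the validation set average plus 4 SD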;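 note: Nile Red retained in cells so higher fluorescence means more efflux inhibition; 0 = negative control wells and 1 = enniatin B 25 µM full block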). The settings on record: S. cerevisiae pump-expressing triplex, Nile Red efflux flow cytometry; at 10 µM; stronger effect = higher value; the pumps come from Candida albicans.
Experiment [14] has as its target ATP-binding cassette sub-family B member 6 (Homo sapiens) (UniProt Q9NP58). As to the kind of experiment: ABCB6 transporter inhibitors, pilot screen, K562-ABCB6 cells, flow cytometry, validation set (AID 588550;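 active = inhibition above the screen-wide mean plus 3 SD, about 51%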;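 note: 0% = DMSO wells and 100% = benzethonium chloride 70 µM positive control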). Particulars: K562-ABCB6 porphyrin accumulation, 1 h, at 10 µM, stronger effect = higher value.
Experiment [15] is described as follows: promoters of myeloid differentiation in arrested cells, primary screen, cell-based, GFP/MAC1 double positive, flow cytometry, validation set (AID 588685;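 active = differentiation response of at least 50%, scaled between solvent and reference control, from cells with both markers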;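 note: compound exposure lasts four days before antibody staining and flow analysis; 0% = DMSO wells and 100% = 5 µM fulvestrant positive control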). The settings on record: ER-HoxA9 marrow cells, stronger effect = higher value, normalized: vehicle 0, fulvestrant 100.
The nature of experiment [16]: modulators of AGP1-GFP expression in yeast TOR pathway, primary screen, cell-based, multiplex flow cytometry, S. cerevisiae (AID 1887;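 active = GFP signal above the screen-wide mean plus 3 SD, that is over about 124.5% of the solvent control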;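 note: AGP1-GFP fusion strain of S. cerevisiae within a five-strain barcoded multiplex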). Particulars: 3 h, at 10 µM, stronger effect = higher value.

Each structure is given as a SMILES string. Inconclusive results are not listed. Active and inactive are the calls of the source.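 Rule for the calls, unless noted: active = binding below the plate cutoff, the plate median minus 3 SD, with a reading above zero; inconclusive = below the plate cutoff but reading exactly zero; inactive = the rest.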

Chain of Beta-2 adrenergic receptor (Homo sapiens) (P07550 whole entry, looked up): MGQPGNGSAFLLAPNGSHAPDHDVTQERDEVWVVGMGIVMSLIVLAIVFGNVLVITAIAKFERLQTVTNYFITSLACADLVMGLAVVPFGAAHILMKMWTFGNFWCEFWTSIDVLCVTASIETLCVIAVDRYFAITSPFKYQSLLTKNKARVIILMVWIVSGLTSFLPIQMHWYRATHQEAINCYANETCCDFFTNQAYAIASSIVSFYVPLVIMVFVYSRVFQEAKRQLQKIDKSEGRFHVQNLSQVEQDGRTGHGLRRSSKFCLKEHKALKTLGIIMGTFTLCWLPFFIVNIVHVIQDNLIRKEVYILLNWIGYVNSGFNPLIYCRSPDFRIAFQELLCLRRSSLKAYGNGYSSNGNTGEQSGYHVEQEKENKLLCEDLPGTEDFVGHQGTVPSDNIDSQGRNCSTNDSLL
Chain of ATP-binding cassette sub-family B member 6 (Homo sapiens) (Q9NP58 whole entry, looked up): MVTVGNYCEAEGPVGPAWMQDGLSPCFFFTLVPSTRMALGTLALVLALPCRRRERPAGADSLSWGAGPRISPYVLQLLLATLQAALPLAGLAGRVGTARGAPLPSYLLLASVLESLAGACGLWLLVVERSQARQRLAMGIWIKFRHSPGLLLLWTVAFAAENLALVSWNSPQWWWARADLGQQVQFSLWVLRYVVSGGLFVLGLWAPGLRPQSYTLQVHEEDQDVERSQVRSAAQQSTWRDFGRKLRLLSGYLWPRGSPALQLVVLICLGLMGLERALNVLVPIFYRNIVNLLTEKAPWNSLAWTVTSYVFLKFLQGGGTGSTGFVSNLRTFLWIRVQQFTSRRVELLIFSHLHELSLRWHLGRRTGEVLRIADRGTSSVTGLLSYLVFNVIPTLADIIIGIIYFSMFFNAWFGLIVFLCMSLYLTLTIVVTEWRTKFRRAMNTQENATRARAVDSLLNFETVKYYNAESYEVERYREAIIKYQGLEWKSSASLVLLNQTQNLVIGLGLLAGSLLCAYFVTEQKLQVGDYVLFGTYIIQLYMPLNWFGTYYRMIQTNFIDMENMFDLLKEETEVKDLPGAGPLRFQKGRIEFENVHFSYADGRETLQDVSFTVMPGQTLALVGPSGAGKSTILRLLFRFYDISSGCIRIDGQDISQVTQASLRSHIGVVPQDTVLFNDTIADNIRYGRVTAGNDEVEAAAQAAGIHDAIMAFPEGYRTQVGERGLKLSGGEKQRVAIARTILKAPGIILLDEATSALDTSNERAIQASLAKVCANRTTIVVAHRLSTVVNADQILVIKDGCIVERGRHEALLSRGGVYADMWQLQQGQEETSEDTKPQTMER
Chain of Beta-adrenergic receptor kinase 1 (Homo sapiens) (P25098 whole entry, looked up): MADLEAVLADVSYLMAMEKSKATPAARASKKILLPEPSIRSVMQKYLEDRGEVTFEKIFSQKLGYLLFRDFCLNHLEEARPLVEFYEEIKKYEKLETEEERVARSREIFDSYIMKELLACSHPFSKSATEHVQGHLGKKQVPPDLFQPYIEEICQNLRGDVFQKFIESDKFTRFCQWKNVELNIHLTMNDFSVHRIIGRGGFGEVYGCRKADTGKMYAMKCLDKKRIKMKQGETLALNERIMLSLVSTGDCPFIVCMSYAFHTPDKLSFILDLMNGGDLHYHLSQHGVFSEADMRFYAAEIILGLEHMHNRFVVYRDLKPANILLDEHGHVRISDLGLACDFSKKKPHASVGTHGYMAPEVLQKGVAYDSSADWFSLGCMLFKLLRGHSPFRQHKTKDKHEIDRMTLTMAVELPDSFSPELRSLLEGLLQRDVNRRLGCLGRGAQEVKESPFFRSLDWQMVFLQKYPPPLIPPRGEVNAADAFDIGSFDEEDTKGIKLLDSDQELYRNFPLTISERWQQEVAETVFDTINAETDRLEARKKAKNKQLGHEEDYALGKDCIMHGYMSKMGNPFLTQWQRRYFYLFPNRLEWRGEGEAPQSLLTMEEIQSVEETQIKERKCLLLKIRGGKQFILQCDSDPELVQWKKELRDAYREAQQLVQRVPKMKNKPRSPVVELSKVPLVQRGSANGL

As for `Cc1c(OC(=O)CNC(=O)OC(C)(C)C)ccc2c3c(c(=O)oc12)CCC3`, the percent of DMSO control GFP in experiment [1] was 93.3% (inactive). Also, the GFP response vs DMSO in experiment [2] is 123% (inactive); in [4], 80.3% (inactive). Besides, the percent response of DMSO control in experiment [3] was 90% (inactive). In experiment [5], this compound returned a double positive events of 60.3%. Besides, the vesicle binding response in experiment [5] was 210% (inactive). For the same compound, the inhibition in experiment [6] was 9.37% (inactive); in experiment [10] it was 4.15% (inactive); in experiment [14] it was 1% (inactive). Besides, in [7], the superoxide response (% of plate) was 101% (inactive). Further, the aptamer binding inhibition in experiment [8] was -1% (inactive). Also, the results for the response in experiment [9] and in experiment [11] were -1.96% (inactive) and 0.35% (inactive), respectively. In addition, the binding (% of control) in [12] is 107% (inactive). Moreover, the efflux inhibition (fraction of control) in experiment [13] was 0.01 (inactive). In addition, the differentiation response in experiment [15] was 0% (inactive).

Take `O=C(OCC1OC2OC3(CCCCC3)OC2C2OC3(CCCCC3)OC12)c1ccccc1` (configuration not stated): in experiment [1], the percent of DMSO control GFP was 90.9% (inactive). In addition, the results for the GFP response vs DMSO in experiment [2] and in experiment [4] were 104% (inactive) and 76.5% (inactive), respectively. Also, in [3], the percent response of DMSO control is 116% (inactive). Moreover, the double positive events in [5] was 60.9%. Besides, in [5], the vesicle binding response was 154% (inactive). Besides, the inhibition in experiment [6] is 5.49% (inactive); in experiment [10] it was 5.67% (inactive); in [14], 5% (inactive). Besides, in experiment [7], the superoxide response (% of plate) is 102% (inactive). For the same compound, the aptamer binding inhibition in experiment [8] is 5% (inactive). The response in [9] is 11.7% (inactive); in experiment [11], 1.42% (inactive). For the same compound, in experiment [12], the binding (% of control) was 128% (inactive). Also, the efflux inhibition (fraction of control) in experiment [13] was 0.09 (inactive). Also, the differentiation response in experiment [15] was -0.82% (inactive).

As to `COCCc1ccc(OCC(O)CNC(C)C)cc1` (configuration not stated), in experiment [1], the percent of DMSO control GFP was 103% (inactive). Moreover, the percent response of DMSO control in [3] is 98.9% (inactive). Further, the GFP response vs DMSO in experiment [4] was 87.4% (inactive). Besides, the GFP response, % of DMSO in [16] is 97.6% (inactive). The double positive events in experiment [5] turned out to be 68.1%. For the same compound, in [5], the vesicle binding response was 212% (inactive). Moreover, the inhibition is 7.85% (inactive) in experiment [6], -6% (inactive) in [10] and 7% (inactive) in experiment [14]. In experiment [8], the aptamer binding inhibition is -2% (inactive). For the same compound, the response in experiment [11] was 1.04% (inactive). For the same compound, the binding (% of control) in [12] is 105% (inactive). Also, in experiment [13], the efflux inhibition (fraction of control) was 0.21 (inactive). In addition, the differentiation response in experiment [15] is 5.13% (inactive).

Take `C[C@]12CC[C@@H]3c4ccc(OS(=O)(=O)O)cc4CC[C@H]3[C@@H]1CCC2=O`: the percent of DMSO control GFP in experiment [1] was 90.6% (inactive). Besides, the GFP response vs DMSO in [2] was 120% (inactive); in [4], 79.2% (inactive). Moreover, the percent response of DMSO control in experiment [3] was 96.6% (inactive). The same compound gave a double positive events in [5] of 73.4%. Moreover, the vesicle binding response in [5] is 292% (inactive). Also, the inhibition in experiment [6] is 5.49% (inactive); in [10], -3.24% (inactive); in experiment [14] it was 11% (inactive). In addition, the superoxide response (% of plate) in experiment [7] is 95.8% (inactive). Moreover, the aptamer binding inhibition in experiment [8] was -3% (inactive). In addition, the response in experiment [9] was 0.04% (inactive); in experiment [11], 3.54% (inactive). The binding (% of control) in experiment [12] is 104% (inactive). The efflux inhibition (fraction of control) in [13] is -0.24 (inactive). In addition, the differentiation response in experiment [15] was 6.55% (inactive).

On to `CNCCCN1c2ccccc2CCc2ccccc21`, for which the percent of DMSO control GFP in experiment [1] was 93.3% (inactive). In addition, the values for the GFP response vs DMSO in experiment [2] and in [4] were 111% (inactive) and 78.7% (inactive), respectively. Further, the percent response of DMSO control in experiment [3] was 92.6% (inactive). The compound also showed a double positive events in [5] of 71.5%. The vesicle binding response in [5] was 231% (inactive). Besides, the inhibition in experiment [6] is 16.2% (inactive); in experiment [10], -10.5% (inactive); in [14] it was 9% (inactive). The superoxide response (% of plate) in experiment [7] was 81.9% (inactive). Also, in experiment [8], the aptamer binding inhibition is -1% (inactive). The response in [11] was 0.46% (inactive). The binding (% of control) in [12] was 109% (inactive). Besides, the efflux inhibition (fraction of control) in experiment [13] is -0.38 (inactive). In [15], the differentiation response was 9.83% (inactive).

The record behind these values is PubChem BioAssay.
